High-throughput results: PubChem BioAssay, National Center for Advancing Translational Sciences (NCATS)
Rows were chosen to be rich in hits. Some 14% of all compounds tested hit in one or more screens of this group.
FBPA Giardia inh: inhibitors of Giardia lamblia fructose-1,6-bisphosphate aldolase | 290,000 tested, 0.71% active | Potency, µM (top dose mostly 59.6 µM), inactives show at the top dose activity, negative = inhibition, hits mostly inhibitors | A8B2U2 | purified Giardia FBPA; also: potency is read from the fitted curve at half-maximal effect; % is scaled to controls: 0 for no effect and ±100 for the full control effect; nearly all actives have a fitted effect of over 55% in size
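Giardia FBPA (40 nM reagent) was preincubated 10 min at RT with compound (up to 57.5 uM final), then substrate plus GAPDH/TPI/NAD/arsenate coupling system with diaphorase/resazurin was added; resorufin fluorescence (525/598 nm) was read after 20 min.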
CHX counter: counter-screen for Shiga toxin inhibitors: cycloheximide protein synthesis inhibition | cell reporter, cycloheximide protein synthesis inhibition counterscreen | max response, % | 300,000 tested, 12% active | AID 2314; in the data active = max response mostly above about 13%, no sharp cut-off; inactive = mostly below about 14%; also: read at 38.3 µM for the half of the compounds with a filed dose; 0% is about no effect
LmPK inh: blocks Leishmania mexicana pyruvate kinase activity. Q27686. purified LmPK, Kinase-Glo ATP luminescence, 1 h. Potency, µM (series often up to 57.5 µM), inactives show at the highest dose activity change, negative = inhibition, actives largely listed as inhibitors. 290,000 tested, 0.37% active. AID 1721; also: potency is read from the fitted curve at half-maximal effect; % is scaled to controls: 0 for no effect and ±100 for the full control effect
Target sequence (Q27686 whole entry, looked up): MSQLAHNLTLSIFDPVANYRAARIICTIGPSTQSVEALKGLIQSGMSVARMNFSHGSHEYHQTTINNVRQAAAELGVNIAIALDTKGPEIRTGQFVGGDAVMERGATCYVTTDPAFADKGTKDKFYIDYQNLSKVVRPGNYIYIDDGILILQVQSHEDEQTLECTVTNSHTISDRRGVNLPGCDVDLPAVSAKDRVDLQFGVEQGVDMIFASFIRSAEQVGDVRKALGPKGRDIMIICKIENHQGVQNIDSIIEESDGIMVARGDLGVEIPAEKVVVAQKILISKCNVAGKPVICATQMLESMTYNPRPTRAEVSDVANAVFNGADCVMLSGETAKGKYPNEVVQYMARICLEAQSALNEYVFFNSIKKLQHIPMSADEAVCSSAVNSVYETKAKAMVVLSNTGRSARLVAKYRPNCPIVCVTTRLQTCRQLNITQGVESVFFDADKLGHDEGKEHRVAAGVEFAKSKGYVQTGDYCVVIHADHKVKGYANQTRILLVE
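Screened at intermediate enzyme activity to detect both inhibitors and activators: LmPK at 0.1 nM, with a 0.5 nM enzyme column as activation reference. PEP 0.5 mM, ADP 0.1 mM; ATP detected by luminescence after 1 h.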
Shiga inhibitor: blocks Shiga toxin action in Vero cells; inhibition, % at 38.7 µM; Vero cells, Shiga toxin protein synthesis inhibition reporter; AID 2315; 290,000 tested, 9.2% active; in the data active = inhibition mostly above about 28%, no sharp cut-off; inactive = mostly below about 43%; also: 0% is about no effect
NS1 inh: blocks influenza NS1 protein function. Potency, µM (series often up to 46.1 µM), for inactives: at the top dose activity, positive = more growth. 270,000 tested, 0.4% active; calls by dose curve; also: potency is read from the fitted curve at half-maximal effect; actives are rising curves; nearly all actives have a fitted effect of over 50% in size
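Read-out: OD600 growth recovery of NS1-expressing budding yeast. Cells grown overnight at 30C in -URA glucose medium, washed, resuspended and diluted 1:100 in 2% galactose assay medium, pH 6.0. Same strain lacking NS1 served as positive control.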
Numbers without * were called inactive; i = inactive; ? = inconclusive; . = no result shown; + = active, no number; [ ] = dose if it differs, or a comment. Unless noted, calls follow the shape of the dose curve; as a rule, active = well fitted curve in the direction sought with a large enough effect; inconclusive = small, poorly fitted or top-dose-only effect, or another doubt; inactive = no such curve, though single readings can be large; an effect the other way counts as inactive or inconclusive.

SMILES | FBPA Giardia inh | CHX counter | LmPK inh | Shiga inhibitor | NS1 inh
CC(=O)N1CCC[C@@]2(CCN(c3ccncc3)C2)C1 | -0.9% | . | . | . | .
CCN(CC)CCN(Cc1cc2cc3c(cc2[nH]c1=O)OCCO3)C(=S)NC | 4.8% | -1.4 | 2.9% | -1.0 | -8.0%
CCCCn1nnnc1SCC(=O)NC1CCCCC1 | -1.6% | 8.3 | -5.3% | -4.0 | -0.7%
O=C(NCCOc1ccccc1)c1ccccc1NC(=O)C1CCCO1 (stereo unspecified) | 3.1% | 40.6* | -10.7% | 59.7 | .
Nc1cccc(Oc2cnccn2)c1 | 4.4% | -3.5 | -0.1% | -6.2 | 5.0%
Cc1ccc(-c2csc(NC(=O)c3ccc(-c4ccccc4)cc3)n2)o1 | -10.1% | 48.3* | -7.5% | 96.0* | 8.5%
CNC[C@H](NC[C@@H](NCCCc1ccccc1)c1ccccc1)[C@H](C)O | 29.5% | -2.4 | -2.1% | 2.5 | -13.0%
O=C(NC12CC3CC(CC(C3)C1)C2)c1ccc(-c2ccc(Cl)cc2)o1 | 0.1% | 85.2* | 0.0% | 128.6* | -7.3%
Nc1c(S(N)(=O)=O)cc(S(N)(=O)=O)cc1S(N)(=O)=O | . | . | . | . | -5.6%
COc1ccc2cnoc(=O)c2c1OC | -1.9% | . | . | . | .
CC(=O)OC[C@H]1O[C@@H](O/N=C2/[C@H]3O[C@@H]3[C@@H](O)[C@H]3[C@H]2CCn2c(=O)n(-c4ccccc4)c(=O)n23)[C@H](OC(C)=O)[C@@H](OC(C)=O)[C@@H]1OC(C)=O | -0.8%[12.9 µM] | . | . | . | .
O=[N+]([O-])c1ccc(N/N=C/c2cccc(O)c2O)c(S(=O)(=O)N2CCOCC2)c1 | ? | -4.2 | 5.0% | 3.5 | 13.0%
Cc1ccc(OCCCC(=O)Nc2nccs2)cc1 | 2.8% | 23.0* | 6.9% | 42.4* | -8.9%
Cc1[nH]n(-c2ccccc2)c(=O)c1C(=O)c1ccc([N+](=O)[O-])cc1 | 4.3% | 1.7 | 15.6% | 10.3 | 4.1%
C=C1c2cccc(C(F)(F)F)c2O[C@H](C(=O)OCC)C1OC (mixture of isomers) | -22.2%[89.2 µM] | -0.3 | . | i | .
Cc1ccsc1/C=N/Nc1ncc(Cl)cc1Cl | -11.8% | 31.6* | -16.2% | 119.1* | -78.4%
O=C(NCCc1ccc(Cl)cc1)c1cnc2n(c1=O)CCS2 | 4.0% | 40.6* | 0.2% | + | -33.4%
NS(=O)(=O)c1ccc(CCNC(=O)c2ccc3c(c2)OCCO3)cc1 | -6.0% | -6.5 | 4.5% | -15.8 | .
COC(=O)C(Cc1ccc(OC(=O)c2ccc(C(F)(F)F)cc2)cc1)N1Cc2ccccc2C1=O (stereo unspecified) | -6.2% | 42.7* | 2.5% | 69.3* | 0.2%
Cc1nc(OCC(C)C)c2sc3nc4c(cc3c2n1)COC(C)(C)C4 | 2.2% | 20.1* | -0.5% | 60.5* | 7.3%
O=[N+]([O-])c1ccccc1-c1cc(-c2ccccc2O)n[nH]1 | -4.8% | 74.8* | -1.2% | 69.1* | -49.5%
O=c1[nH]cccc1-c1nc2ccccc2n1Cc1ccc(F)cc1 | -1.3% | 7.2 | 2.6% | 17.6 | 4.1%
NC(=O)CNc1ncc(C(F)(F)F)cc1Cl | -1.7% | 10.7 | -0.8% | -10.5 | .
CCOc1cc(C2C3=C(CC(C)(C)CC3=O)N(C)C3=C2C(=O)CC(C)(C)C3)ccc1O | -4.8% | -1.7 | -4.9% | . | 9.5%
Cc1ccc2nccc(C(=O)N3CCCC(N4CCN(c5ccc(F)cc5)CC4)C3)c2c1 (stereo unspecified) | . | -1.8 | -1.4% | -5.4 | -4.5%
SMILES | FBPA Giardia inh | CHX counter | LmPK inh | Shiga inhibitor | NS1 inh
NC(=O)CCCCn1ccc(NC(N)=NCC(F)(F)F)n1 | 1.1% | . | . | . | .
Cc1ccc(NC(=O)c2ccc([N+](=O)[O-])cc2Cl)nc1 | -3.4% | 75.5* | -0.2% | 125.2* | 14.9%
CC(C)CC(=O)N1CCN(Cc2ccc(Br)cc2)CC1 | ? | -2.1 | -3.0% | -7.0 | -1.6%
CC1CCc2sc(C(=O)NNC(=S)NC3CC3)cc2C1 (stereo unspecified) | . | 20.8* | -1.3% | 24.1 | 2.2%
O=[N+]([O-])c1cccc(NC(=S)Nc2nc(-c3ccccc3Cl)cs2)c1 | 14.5% | 32.8* | 3.1% | 74.7* | 1.8%
Cc1ccc(C(=O)O/N=C2\CCCc3ccccc32)cc1 | -5.6% | 17.8* | ? | 61.9* | -7.3%
Cc1ccc(/C=N\NC(=O)c2csnn2)cc1 | -9.0% | 30.0* | -29.9% | 98.2* | 4.8%
COC(=O)Cn1cnc2c(oc3ccccc32)c1=O | 5.9% | 36.5* | -1.8% | 41.0* | -24.2%
Cc1cc(C(=O)N/N=C/c2ccc([N+](=O)[O-])s2)n[nH]1 | -5.1% | 17.2* | 3.4% | 28.4 | -37.6%
Cn1ccc(C(=O)N/N=C/c2ccncc2)n1 | 0.5% | 32.3* | -25.0% | 27.9* | 9.1%
CCN1CCN(CC(=O)Nc2nc3ccc(C)cc3s2)CC1 | ? | 12.5 | -1.3% | 14.7 | 7.9%
COc1ccc(Cn2c(O)c(C=NCCN3CCOCC3)c(=O)[nH]c2=O)cc1 | 2.8% | -5.2 | 0.8% | -16.7 | 4.3%
Cc1ccc(NC(=O)c2cc3ccccc3cc2O)cc1 | -0.7% | 40.4* | 2.0% | 78.8* | -30.9%
Cc1ccc(C2=Nc3cccnc3C(c3ccccc3)=NN2)cc1 | -0.6% | 49.0* | 6.7% | 79.2* | .
O=[N+]([O-])c1ccc(/C=N/Nc2ccccn2)cc1 | -4.9% | 20.0* | -0.3% | 60.3* | -3.1%
O=c1c(-c2ccc(F)cc2)nc2cnc(N3CCOCC3)nc2n1C1CC1 | -1.7% | . | . | . | .
O=C1NC(=S)NC(=O)C1C/C=C/c1ccccc1 | -8.5% | -3.0 | 1.7% | 2.7 | 10.1%
COc1ccc2nc(C)cc(Nc3ccc(N4CCN(C)CC4)cc3)c2c1 | -5.8% | -3.0 | -2.0% | 13.8 | 6.9%
COc1ccc(-c2csc(NC(=S)NC(=O)c3ccc(S(=O)(=O)N(C)C)cc3)n2)cc1OC | . | 2.8 | -1.3% | 5.2 | 13.2%
COc1ccc(NC(=O)CSc2nc3scc(C)c3c(=O)[nH]2)cc1 | -14.3% | -0.9 | 3.8% | -12.7 | 10.1%
O=C(c1ccccc1NS(=O)(=O)c1ccc(Br)cc1)N1CCOCC1 | . | 4.2 | -9.8% | 7.9 | 7.8%
COc1ccc2c(CC(=O)Nc3nccs3)coc2c1 | 0.1% | 31.4* | -4.7% | 77.5* | 4.1%
CC(=O)Nc1c(I)c(C(=O)N[C@H]2[C@@H](O)[C@H](O)[C@H](CO)O[C@@H]2O)c(I)c(N(C)C(C)=O)c1I | 1.3%[21.7 µM] | . | . | . | .
COc1ccccc1CNC(=O)CN(C)Cc1ccc(SC)cc1 | 14.5% | 9.8 | 5.9% | -11.4 | 1.8%
CN1CCN(CCCN)CC1 | . | . | . | . | 0.0%
CN(C)C(=O)c1c(NC(=O)c2ccccc2)sc2c1CCC2 | -9.1% | 2.1 | -6.6% | 2.2 | -5.6%
CC1CCCC(C)N1C(=O)COC(=O)c1ccc(F)c(S(=O)(=O)N2CCOCC2)c1 (stereo unspecified) | . | 0.8 | -2.3% | -3.0 | 3.1%
O=C(Nc1cccc(Br)c1)c1ccc(Cl)c(S(=O)(=O)N2CCOCC2)c1 | 2.5% | 21.3* | 0.9% | 35.4 | -3.9%
